# High-throughput results from PubChem.
# Many of the other results were omitted from the sample, so hits are more common in it than they were.
# ClpP mod – qHTS Assay for Activators of ClpP; ATP-dependent Clp protease proteolytic subunit (Bacillus subtilis (strain 168)), P80244; purified B. subtilis ClpP, FRET peptide cleavage, 20 min; Potency, µM (doses to about 57.5 µM), for the others: at the highest dose activity change, negative = active; 340,000 compounds, 1.9% hits; AID 651965, 2013; active = well fitted falling curve with a large enough effect; inconclusive = small, poorly fitted or top-dose-only effect; inactive = no such curve, though single readings can be large or run the other way; also: potency is read from the fitted curve at half-maximal effect; the source files actives as falling curves though it sought activators and does not explain the sign; nearly all actives have a fitted effect of over 65% in size
#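 FRET quenching reversal measured ClpP activation: 10 microg/mL B. subtilis ClpP at pH 8 with the FRET-FV decapeptide, read at 430 nm after 320 nm excitation. The 20-min minus 0-min signal was scaled between DMSO/no-enzyme wells and ADEP (5.8 microM final).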
# Menin MLL FP FL – displaces fluorescein MLL peptide from human menin; AID 1766; Fluorescence polarization, fluorescein-MLL peptide displacement from menin; 290,000 tested, under 10 active; FP activity change, % at 61.4 µM; active = well fitted curve in the direction sought with a large enough effect in the polarisation, not every such curve was filed as active; inconclusive = small, poorly fitted or top-dose-only effect, or effect the other way, or a change in a side signal; inactive = no such curve, though single readings can be large or run the other way; the % refers to the polarisation; also: % of control where 0% means no effect
# Menin MLL FP TR – menin-MLL binding inhibition, Texas Red mutant peptide; O00255; Menin + Texas Red MLL mutant peptide, fluorescence polarization; Potency, µM (titrated, usually from 61.6 µM), for the others: at the highest dose FP activity change, negative = inhibition, hits mostly inhibitors; 270,000 compounds, 0.23% hits; AID 1768; active = well fitted inhibition curve with a large enough effect in the polarisation, with a control signal flat, not every such curve was filed as active; inconclusive = small, poorly fitted or top-dose-only effect, or effect the other way, or a change in a side signal; inactive = no such curve, though single readings can be large or run the other way; the % refers to the polarisation; also: potency is read from the fitted curve at half-maximal effect; % of control where 0% means no effect
# Target sequence (O00255 whole entry, looked up): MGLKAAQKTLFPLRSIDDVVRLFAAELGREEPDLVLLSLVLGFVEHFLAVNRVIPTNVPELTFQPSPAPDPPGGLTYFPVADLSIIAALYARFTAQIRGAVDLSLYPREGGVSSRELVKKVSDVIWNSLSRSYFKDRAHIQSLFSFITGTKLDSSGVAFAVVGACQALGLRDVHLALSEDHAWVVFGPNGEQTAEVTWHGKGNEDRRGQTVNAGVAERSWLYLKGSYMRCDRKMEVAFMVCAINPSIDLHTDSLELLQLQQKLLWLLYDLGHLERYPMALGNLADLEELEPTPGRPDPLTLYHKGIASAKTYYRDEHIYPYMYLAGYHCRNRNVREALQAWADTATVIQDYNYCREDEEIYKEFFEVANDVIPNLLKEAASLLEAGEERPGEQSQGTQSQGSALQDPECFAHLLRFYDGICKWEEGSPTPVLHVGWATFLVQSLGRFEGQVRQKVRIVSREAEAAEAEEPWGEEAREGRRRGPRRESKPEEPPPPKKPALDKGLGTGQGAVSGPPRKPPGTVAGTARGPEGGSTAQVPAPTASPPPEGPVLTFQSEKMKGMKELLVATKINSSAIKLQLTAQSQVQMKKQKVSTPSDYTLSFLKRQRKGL
# MLL CXXC-DNA inh – inhibitors of human MLL CXXC domain-DNA interaction. 290,000 compounds, 0.037% hits. AID 2662. Q03164. Potency, µM (series often up to 115 µM), for the others: at the highest dose activity change, negative = inhibition, usual class: inhibitors. MLL-CXXC / FITC-HOXA9 DNA fluorescence polarization; active = well fitted inhibition curve with a large enough effect in the polarisation, with a control signal flat, not every such curve was filed as active; inconclusive = small, poorly fitted or top-dose-only effect, or effect the other way, or a change in a side signal; inactive = no such curve, though single readings can be large or run the other way; the % refers to the polarisation; also: potency is read from the fitted curve at half-maximal effect
#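 Fluorescence polarization: 7 uM MLL-CXXC (stock) preincubated 5 min with compounds, then 50 nM fluorescein-HOX-A9 DNA (stock) added; 30 min ambient. Buffer 50 mM Tris-HCl pH 7.5, 50 mM NaCl, 1 mM DTT, 0.05% BSA.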
# p53 reactivation – restores transcriptional activity of mutant p53. H1299 p53-A138V BP100-luciferase reporter, luminescence, 24 h. 320,000 compounds, 0.063% hits. AID 504706. Potency, µM (series often up to 92.2 µM), without a hit: top-dose activity change, positive = activation, hits mostly activators; active = well fitted activation curve with a large enough effect; inconclusive = small, poorly fitted or top-dose-only effect; inactive = no such curve, though single readings can be large or run the other way; also: potency is read from the fitted curve at half-maximal effect; % of control where 0% means no effect; nearly all actives have a fitted effect of over 45% in size
#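 H1299 (p53-null), stable ts p53-A138V + BP100-Luc; 1000 cells/well, Opti-MEM/10% FBS; cpd 4 pt, 1:5; 24 h, 37 deg C, 5% CO2; detection reagent 10 min RT; luminescence.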
# * = called active by the depositor; ? = inconclusive; / = not tested or not shown; [ ] = dose if it differs, or a comment.
SMILES,ClpP mod,Menin MLL FP FL,Menin MLL FP TR,MLL CXXC-DNA inh,p53 reactivation
OC(CNc1ccnc2cc(Cl)ccc12)CNC1CCCCC1 (stereo not given),28µM*,/,/,/,/
O=C(C[N+]12CCCc3cccc(c31)CCC2)c1ccc2ccccc2c1,-21%,/,/,/,/
COc1nc(C)nc2c1sc1nc3c(cc12)COC(C)(C)C3,28µM*,-3,-8%,-26%,?
N#Cc1c(N)nc2c(c1-c1ccncc1)CCCCC2,22µM*,0,-14%,-7%,4%
NC1=NC(=O)/C(=C/c2ccc(OCC(=O)O)cc2)S1,-2%,17,-19%,30%,-2%
Cc1cccc(OCc2ccc(-c3nc(C#N)c(N4CCN(c5ccccc5)CC4)o3)o2)c1,-18%,/,/,/,/
CCOc1ccc2oc(=O)cc(CN3CCN(C(=O)c4ccc(Cl)cc4)CC3)c2c1,-26%,/,/,/,/
Cc1ccc(C)c(S(=O)(=O)Nc2ccccc2C(=O)Nc2ccc(S(=O)(=O)Nc3ncccn3)cc2)c1,25µM*,7,?,-2%,8%
CC1CC(C)CN(c2oc(-c3ccccc3Cl)nc2C#N)C1 (stereo not given),11µM*,0,3%,1%,6%
c1ccc(-c2noc(-c3cccc4ccccc34)n2)cc1,28µM*,2,27%,3%,?
O=c1[nH]c2cc3c(cc2cc1CN(Cc1nnnn1C1CCCC1)C1CCCC1)OCCO3,32µM*,-12,-6%,0%,2%
O=C(Cc1ccc(Br)cc1)NO,0%,/,/,/,/
CC(=O)N1CCN(c2ccc(NC(=S)NC(=O)c3ccc(C)c([N+](=O)[O-])c3)cc2)CC1,32µM*,-2,/,5%,-2%
O=C(C[n+]1cccc(Br)c1)c1ccc(Br)cc1,1%,/,/,/,/
Cc1ccc([N+](=O)[O-])cc1NC1OC(CO)C(O)C1O (stereo not given),0%,-1,8%,1%,2%
NS(=O)(=O)c1ccc(-c2ccc(C=C3C(=O)c4ccccc4C3=O)o2)cc1,0%,0,?,6%,/
O=C(C[N+]12CN3CN(CN(C3)C1)C2)c1ccc(O)c(O)c1,-2%,/,/,/,/
CCOc1ccc(-c2ccc(CO)o2)cc1N,4%,/,/,/,/
CCN(CC)c1nc(N)c2c(N)nc3c(c2c1C#N)CC(c1ccccc1)O3 (stereo not given),28µM*,?,2%,8%,-17%
COC(=O)c1ccc(Cn2ccc(=O)[nH]c2=O)cc1,14µM*,/,/,/,/
CCn1cc(S(=O)(=O)c2ccccc2)c(=O)c2cc(F)c(F)cc21,0%,/,/,/,/
Cc1ccccc1-c1coc2cc(O)ccc2c1=O,28µM*,4,27%,1%,-6%
CCCN(CC(=O)Nc1ccccc1C)C(=O)c1ccc(C(=O)c2ccccc2)cc1,-1%,/,/,/,-8%
CC(=O)c1c(N2CCN(c3ccc(F)cc3)CC2)nc(=S)n(Cc2ccccc2)c1C,25µM*,2,0%,3%,22%
CCN1C(=O)c2cccc3c(S(=O)(=O)N(C(=O)c4ccncc4)c4ccc(OC)cc4)ccc1c23,?,-2,-10%,8%,4%
C=CCN1c2ccccc2[C@]23C[C@@H](C(=O)OC)N(S(=O)(=O)c4c(C)noc4C)C2=NC(C(=O)OC)=C(C(=O)OC)[C@H]13,/,-5[11.7 µM],-20%[11.7 µM],/,/
